PubChem BioAssay AID651956 (Broad Institute, 2012)
Measured potencies and affinities stand elsewhere. Results filed as inconclusive are left out. The source made the active and inactive calls.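 How the source made its calls: active means in every test run, a fitted half-maximal concentration for signal decrease at or below twice the highest tested concentration; inconclusive means runs disagree, flat 30 to 70% decrease, or poor fit; inactive means the rest.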

test: activation of miR-122 Renilla sensor silencing – cell-based, Huh7 psiCHECK-miR122, Renilla luciferase, cherry-picked, dose response (AID 651956); conditions: Huh7 psiCHECK-miR122 Renilla luciferase reporter, 48 h; series mostly up to 35 µM

**Q.** Which outcome does the source give for `C[C@@H]1CN([C@@H](C)CO)C(=O)c2cccc(NC(=O)Nc3ccc4c(c3)OCO4)c2O[C@@H]1CN(C)Cc1ccc(Oc2ccccc2)cc1` here?
**A.** Its outcome is “inactive”.

**Q.** Which outcome does the source give for `CCCN(C[C@@H]1N[C@@H](CO)[C@H]1c1ccc(-c2cccnc2)cc1)C(C)=O` here?
**A.** Its outcome is “inactive”.

**Q.** For `COCC(=O)NC[C@H]1[C@@H](c2ccc(C3=CCCC3)cc2)[C@H](CO)N1C(=O)C1CC1`, which outcome is on record?
**A.** Its outcome is “inactive”.

**Q.** With `Cc1cc(CN(C)C(=O)c2cc(COc3ccc4ncccc4c3)on2)on1` as the compound, how does the outcome read?
**A.** The outcome was “inactive”.

**Q.** With `Cc1ccnc(Nc2nc(-c3c(C)nc4sccn34)cs2)c1` as the compound, how does the outcome read?
**A.** Its outcome is “inactive”.

**Q.** For `Cc1cc(C(=O)Nc2cccc(O)c2)co1`, which outcome is on record?
**A.** The outcome was “inactive”.

**Q.** For `C[C@H](CO)N1C[C@H](C)[C@@H](CN(C)Cc2ccc(C(F)(F)F)cc2)Oc2ccc(NS(=O)(=O)c3ccc(Cl)cc3)cc2CC1=O`, which outcome is on record?
**A.** Its outcome is “inactive”.

**Q.** For `COC(=O)C[C@H]1CC[C@H]2[C@H](COc3ccc(NC(=O)c4cccc(F)c4)cc3C(=O)N2C)O1`, which outcome is on record?
**A.** Its outcome is “inactive”.

**Q.** For `CNC(=O)C[C@@H]1CC[C@@H]2[C@H](COc3ccc(NC(=O)NC(C)C)cc3C(=O)N2C)O1`, which outcome is on record?
**A.** Its outcome is “inactive”.

**Q.** For `Cc1ccccc1NC(=O)Nc1ccc2c(c1)C(=O)N(C)[C@H]1CC[C@@H](CC(=O)O)O[C@H]1CO2`, which outcome is on record?
**A.** The outcome was “inactive”.

**Q.** For `C/C=C/c1ccc([C@H]2[C@@H](CO)N(Cc3ccccn3)[C@@H]2CNC(=O)CC)cc1`, which outcome is on record?
**A.** The outcome was “inactive”.

**Q.** For `C[C@H]1CN([C@@H](C)CO)S(=O)(=O)c2ccc(-c3ccccc3F)cc2O[C@@H]1CN(C)Cc1cccnc1`, which outcome is on record?
**A.** Its outcome is “inactive”.

**Q.** Which outcome does the source give for `O=C(NC[C@@H]1[C@@H](c2ccccc2)[C@H](CO)N1C(=O)C1CCC1)NC1CCCC1` here?
**A.** The outcome was “inactive”.

**Q.** With `CC(C)c1ccc(CNC(=O)CSCC(=O)Nc2ccc3ccccc3c2)cc1` as the compound, how does the outcome read?
**A.** The outcome was “inactive”.

**Q.** With `CNC(=O)C[C@@H]1CC[C@H]2[C@@H](COc3ccc(NC(=O)c4ccc(C(F)(F)F)cc4)cc3C(=O)N2C)O1` as the compound, how does the outcome read?
**A.** Its outcome is “inactive”.

**Q.** With `Cc1ccc(S(=O)(=O)NCCCNS(C)(=O)=O)cc1` as the compound, how does the outcome read?
**A.** Its outcome is “inactive”.

**Q.** With `CC(=O)N1[C@H](CNC(=O)C2CC2)[C@H](c2ccc(-c3cccc(F)c3)cc2)[C@@H]1CO` as the compound, how does the outcome read?
**A.** The outcome was “inactive”.

**Q.** With `COc1cccc(NC(=O)C[C@@H]2CC[C@@H]3[C@@H](COc4ccc(NS(=O)(=O)c5cccc(F)c5)cc4C(=O)N3C)O2)c1` as the compound, how does the outcome read?
**A.** The outcome was “inactive”.

**Q.** With `O=C(NC[C@H]1[C@H](c2ccccc2)[C@@H](CO)N1Cc1ccccn1)C1CC1` as the compound, how does the outcome read?
**A.** Its outcome is “inactive”.

**Q.** For `COc1ccc(CNC(=O)C[C@H]2CC[C@H]3[C@H](COc4ccc(NC(=O)C(C)C)cc4C(=O)N3C)O2)cc1`, which outcome is on record?
**A.** Its outcome is “inactive”.

**Q.** For `CCNC(=O)Nc1ccc2c(c1)C(=O)N(C)[C@H]1CC[C@H](CC(=O)Nc3ccccc3F)O[C@@H]1CO2`, which outcome is on record?
**A.** Its outcome is “inactive”.

**Q.** Which outcome does the source give for `CCNC(=O)C[C@H]1CC[C@H]2[C@@H](COc3ccc(NS(C)(=O)=O)cc3C(=O)N2C)O1` here?
**A.** The outcome was “inactive”.

**Q.** Which outcome does the source give for `CC(C)NC(=O)Nc1ccc2c(c1)C(=O)N(C)[C@@H]1CC[C@@H](CC(=O)NCC(F)(F)F)O[C@@H]1CO2` here?
**A.** Its outcome is “inactive”.

**Q.** Which outcome does the source give for `CN(C)CCNC(=O)C1CC(=O)N(c2ccc(F)c(Cl)c2)C1` (stereo not drawn) here?
**A.** Its outcome is “inactive”.

**Q.** Which outcome does the source give for `CO[C@H]1CN(C)C(=O)c2cc(NC(C)=O)ccc2OC[C@@H](C)N(C(=O)c2ccccn2)C[C@H]1C` here?
**A.** The outcome was “inactive”.

**Q.** For `O=CN1CCN(C(=O)c2ccccc2F)CC1`, which outcome is on record?
**A.** Its outcome is “inactive”.

**Q.** Which outcome does the source give for `COc1cccc(NC(=O)Nc2ccc3c(c2)C(=O)N(C)[C@@H]2CC[C@H](CC(=O)O)O[C@H]2CO3)c1` here?
**A.** The outcome was “inactive”.

**Q.** For `C[C@H]1CN([C@@H](C)CO)S(=O)(=O)c2ccc(C#CC3CCCCC3)cc2O[C@@H]1CN(C)C`, which outcome is on record?
**A.** The outcome was “inactive”.

**Q.** For `COC(=O)C[C@@H]1CC[C@@H]2[C@H](COc3ccc(NS(=O)(=O)c4ccc(F)cc4)cc3C(=O)N2C)O1`, which outcome is on record?
**A.** Its outcome is “inactive”.

**Q.** Which outcome does the source give for `CCOc1cc(C(=O)NC(C)COC)cc(OCC)c1OCC` (stereo not drawn) here?
**A.** Its outcome is “inactive”.

**Q.** For `CN1C(=O)c2cc(NC(=O)Nc3ccccc3Cl)ccc2OC[C@H]2O[C@H](CC(=O)O)CC[C@H]21`, which outcome is on record?
**A.** Its outcome is “inactive”.

**Q.** Which outcome does the source give for `C[C@@H]1CN([C@H](C)CO)C(=O)c2cccc(NC(=O)c3ccc(-c4nccs4)cc3)c2O[C@H]1CN(C)S(=O)(=O)c1ccc(F)cc1` here?
**A.** The outcome was “inactive”.

**Q.** For `O=C(Nc1ccccc1F)N1[C@H](CO)[C@@H]2c3ccccc3NC[C@@H]21`, which outcome is on record?
**A.** The outcome was “inactive”.

**Q.** For `O=C(CN1CCN(c2nc(-c3ccccc3)cs2)CC1)Nc1ccc2c(c1)OCO2`, which outcome is on record?
**A.** Its outcome is “inactive”.

**Q.** Which outcome does the source give for `C/C(=N\Nc1cc(N2CCCCC2)nc(C)n1)c1ccc(Br)cc1` here?
**A.** Its outcome is “inactive”.

**Q.** For `Cc1ccc(-c2nnn(CC(=O)N(CC(=O)NCC3CCCO3)c3ccccc3)n2)o1` (stereo not drawn), which outcome is on record?
**A.** Its outcome is “inactive”.

**Q.** Which outcome does the source give for `COc1ccc(N2CCc3c(C)nc4c(OC)cc(OC)cc4c32)c(OC)c1` here?
**A.** The outcome was “inactive”.

**Q.** For `COc1ccc2[nH]c(=O)c(COC(=O)c3ccco3)cc2c1`, which outcome is on record?
**A.** The outcome was “inactive”.
